Most compounds without a hit are left out; they make up all but 7.5% or so of the library.
HCMV antiviral = qHTS Assay for inhibitors of the human cytomegalovirus (HCMV); HFF cells, HCMV-luciferase reporter, 72 h; active compounds read low; activity change, negative = inhibition, % at 57.5 µM; 410,000 tested, 4.5% active; AID 1259415, 2018; in the data active means activity change below about -60%; inconclusive means no clear call, values can overlap the other calls; inactive means above about -39%
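Luciferase read-out from HCMV-luciferase-infected HFFs (MOI 1 PFU/cell) 72 h post infection at 37C; compounds added after 16 h cell attachment; activity normalized between buffer-only basal and Salinomycin (10uM) inhibitor controls.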
VACV Venus inh = qHTS for Stage-Specific Inhibitors of Vaccinia Orthopoxvirus: Venus Reporter Primary qHTS | Vaccinia virus Venus reporter expression, fluorescence | Potency, µM (titrated, usually from 36.5 µM), for inactives: top-dose activity change, negative = inhibition, actives largely listed as inhibitors | 330,000 tested, 0.46% active; calls by dose curve; tested in A549 cells; further: potency means the concentration at half of the fitted maximal effect; nearly all actives have a fitted effect of over 30% in size
HCV inh = qHTS Assay for Inhibitors of Hepatitis C Virus (HCV); Potency, µM (highest dose often 41.8 µM), without a hit: top-dose activity change, negative = inhibition, most hits filed as inhibitors; Huh7.5.1 HCVcc-Cre infection, luciferase reporter, 44 h; 340,000 tested, 3.4% active; further: potency means the concentration at half of the fitted maximal effect
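After 44 h co-culture of compound, cells and HCVcc-Cre (~0.5 moi), substrate is added for 15 min at room temperature and luciferase measured over 15 sec. Cells were seeded at 1,000/well and pre-cultured 4 h.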
FMDV antiviral = High Throughput Screening for Foot and Mouth Disease Virus Antivirals; AID 1159524, 2015; Potency, µM (series often up to 57.9 µM), inactives show top-dose activity change, negative = inhibition, actives largely listed as inhibitors; FMDV antiviral cell-based qHTS; 410,000 tested, 1.2% active; calls by dose curve; tested in HEK293T cells; further: read-out not given here; potency means the concentration at half of the fitted maximal effect; nearly all actives have a fitted effect of over 45% in size
FBPA Giardia inh = qHTS Assay for Inhibitors of Fructose-1,6-bisphosphate Aldolase from Giardia Lamblia | A8B2U2 | purified Giardia FBPA | Potency, µM (doses to about 59.6 µM), inactives show at the top dose activity, negative = inhibition, most hits filed as inhibitors | 290,000 tested, 0.71% active | AID 2451, 2010; further: potency means the concentration at half of the fitted maximal effect; nearly all actives have a fitted effect of over 55% in size
Target sequence (A8B2U2 whole entry, looked up): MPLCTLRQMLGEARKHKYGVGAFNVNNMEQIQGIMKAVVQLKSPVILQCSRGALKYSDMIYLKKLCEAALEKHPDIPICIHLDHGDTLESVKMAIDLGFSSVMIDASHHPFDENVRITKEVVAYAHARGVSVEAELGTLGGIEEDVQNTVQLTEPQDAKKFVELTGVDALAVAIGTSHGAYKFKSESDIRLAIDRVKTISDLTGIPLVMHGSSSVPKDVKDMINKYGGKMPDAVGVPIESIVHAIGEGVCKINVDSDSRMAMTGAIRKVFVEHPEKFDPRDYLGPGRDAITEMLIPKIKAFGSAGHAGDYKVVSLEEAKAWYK
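Giardia FBPA (40 nM reagent) was preincubated 10 min at RT with compound (up to 57.5 uM final), then substrate plus GAPDH/TPI/NAD/arsenate coupling system with diaphorase/resazurin was added; resorufin fluorescence (525/598 nm) was read after 20 min.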
Vaccinia mCherry = qHTS for Stage-Specific Inhibitors of Vaccinia Orthopoxvirus: mCherry Reporter Primary qHTS; Vaccinia virus mCherry reporter infection, fluorescence; Potency, µM (top dose mostly 36.5 µM), without a hit: at the highest dose activity change, negative = inhibition, actives largely listed as inhibitors; 310,000 tested, 0.63% active; calls by dose curve; tested in A549 cells; further: potency means the concentration at half of the fitted maximal effect; nearly all actives have a fitted effect of over 35% in size
* = called active by the depositor; i = inactive; ? = inconclusive; . = no result shown; [ ] = remark or other dose. Unless noted, the call rests on the fitted dose curve; in most records, active means well fitted curve in the direction sought with a large enough effect; inconclusive means small, poorly fitted or top-dose-only effect, or another doubt; inactive means no such curve, though single readings can be large; an effect the other way counts as inactive or inconclusive. On the % scale 0 is the no-effect control and ±100 the full control effect.

SMILES	HCMV antiviral	VACV Venus inh	HCV inh	FMDV antiviral	FBPA Giardia inh	Vaccinia mCherry
CCC(C)(C)C(=O)Nc1cc([N+](=O)[O-])ccc1F	-18	-13%	-3%	-20%	-6%	-12%
O=C(c1ccccc1CCc1ccccc1)N1CCOCC1	-104*	-7%	-10%	-4%	-2%	-12%
CCOC(=O)C1C(=O)C=C(/C=C/c2ccc(N(C)C)cc2)CC1c1ccccc1 (stereo not given)	8	423%	5%	1%	2%	i
CCOc1ccc(NC(=O)CSc2nc(-c3cccs3)cc(C(F)(F)F)n2)c([N+](=O)[O-])c1	-101*	-2%	16%	-3%	10%	-9%
CC(C)N(CC(=O)Nc1ccc(Cl)cc1C(F)(F)F)C(=O)CCl	-99*	-24%	4µM*	16µM*	-1%	?
Cc1cc(C)cc(NS(=O)(=O)c2ccc3[nH]cc(C(=O)NCc4ccccc4Cl)c(=O)c3c2)c1	-12	-23%	.	-26%	.	-16%
Cc1cccc(-c2nc3scc(CCNS(=O)(=O)c4ccc(F)c(C(F)(F)F)c4)n3n2)c1	-5	-8%[7.34 µM]	.	53%	.	-10%[7.34 µM]
Cc1cc(C)n2nc(C(=O)NCC3Cc4cccc(-c5ccc(S(C)(=O)=O)cc5)c4O3)cc2n1 (stereo not given)	.	-1%	.	34%	.	-10%
O=C(CNc1ccccc1)N/N=C/c1c(O)ccc2ccccc12	-89*	.	10µM*	8%	-12%	.
O=C(Nc1ccc(F)cc1)C1=CC(=O)N2CCN=C2S1	.	.	.	.	-9%	.
O=C(CSc1nc2ccccc2c(=O)n1CCCN1CCOCC1)Nc1cccc(S(=O)(=O)N2CCCCCC2)c1	?	?	13µM*	-8%	6%	?
Cc1ccc(NC(=O)Cn2c(=O)c(C)nc3ccccc32)cc1	-28	3%	2%	-7%	-1%	-3%
CCc1ccccc1NC(=O)Nc1nnc(N(CC)c2ccccc2)s1	-6	-23%	.	-5%	.	-21%
COc1ccc(CNC(=O)C2CCN(Cc3nc(-c4ccc(Cl)cc4)oc3C)CC2)cc1	21	?	.	0%	.	?
CC1=Nc2cc(C(=O)NC(C)C)ccc2Sc2ccc(C)cc21	-77*	-21%[7.34 µM]	.	-18%	.	-30%[7.34 µM]
O=C(N/N=C/c1ccc(Cl)cc1)C(=O)N1CCCCCC1	-12	-2%	1%	82%	?	-4%
CCc1ccc(NC(=O)Cn2c(=O)n(-c3cc(C)cc(C)c3)c(=O)c3oc4ccccc4c32)cc1	?	-22%	.	-1%	.	-26%
CCN(C(=O)c1cc2c(=O)oc3ccccc3c2s1)c1ccccc1F	-2	-7%	.	-8%	.	-9%
COC(=O)c1[nH]c2ccccc2c1NC(=O)CN1CCN(c2cccc(OC)c2)C(C)C1 (stereo not given)	-103*	.	?	?	-8%	.
O=C(O)CC(CNS(=O)(=O)c1ccccc1)c1ccccc1 (stereo not given)	-75*	-7%	?	-20%	2%	18%
COc1ccc2nc(C)cc(SCC(=O)N/N=C/c3c(OC)ccc4ccccc34)c2c1	-3	-8%	1%	?	-1%	i
CCOc1ccc(/C=C/c2nc3ccccc3n2S(=O)(=O)c2cccc(Cl)c2)cc1	-80*	-8%[7.34 µM]	.	-16%	.	-7%[7.34 µM]
CCOc1ccc(Nc2cc(C)nc(N3CCOCC3)n2)cc1	-11	-14%	-16%	-8%	-14%	.
Cc1cc(NC(=O)CSc2nnc(-c3ccccc3C)n2C)no1	19	-4%	0%	-4%	.	i
Cn1cc([N+](=O)[O-])c(C(=O)Nc2ccc(Br)cn2)n1	-65*	.	11µM*	15%	7%	.
SMILES	HCMV antiviral	VACV Venus inh	HCV inh	FMDV antiviral	FBPA Giardia inh	Vaccinia mCherry
CCOC(=O)C1=C(C)N=c2s/c(=C\c3ccc(OCC(=O)O)cc3)c(=O)n2C1c1ccc(OC(C)C)cc1 (stereo not given)	-35	-16%	9%	40µM*	16%	-26%
Cc1ccc(NC(=O)COc2ccccc2)cc1S(=O)(=O)N1CCCCCC1	16	-24%	?	28µM*	.	-13%
COc1ccc(OC)c(S(=O)(=O)N2CCC(C(=O)Nc3ccc(C)c(C)c3)CC2)c1	-30	.	?	25µM*	.	.
CC(C)CCOc1ccc(Cn2c(=O)oc3ccccc32)cc1	14	-10%	.	-23%	.	-5%
Cc1csc(SCC(=O)N2CCCC2)n1	-71*	-13%	-5%	-5%	2%	.
CCCCN(CC)C(=S)Nc1ccc2nc(N3CCN(C)CC3)cc(C)c2c1	-72*	.	?	0%	-13%	.
O=C(Nc1nc2ccccc2s1)c1cc(-c2ccccc2)nn1-c1ccccc1	-75*	13%	?	-24%	6%	?
COc1ccc(-n2c(O)c(C(C)=NCCCn3ccnc3)c(=O)[nH]c2=O)cc1	-66*	.	-2%	0%	-1%	.
CC(=O)N1CCCc2ccc(NC(=O)c3ccc(C(F)(F)F)cc3)cc21	-71*	-16%	.	?	.	-9%
COc1ccc2c(c1)[C@@H](NS(C)(=O)=O)[C@H](C)[C@@H](C(C)C)N2	9	.	.	.	.	.
Cc1ccc(N(CC(=O)NCc2ccc3c(c2)OCO3)C(=O)c2csnn2)cc1	7	-23%	9%	23%	2%	-17%
Cc1ccc(S(=O)(=O)N2CCOC23CCN(C(=O)c2ccccc2Br)CC3)cc1	?	.	-3%	6%	.	.
CN=C1CC(SC)=C1c1ccc(C)cc1	-19	-12%	12%	32µM*	-3%	-18%
Cc1ccc(S(=O)(=O)N2CCC(C(=O)NCc3ccccc3CN3CCCC3)CC2)cc1C	8	-26%	?	-6%	.	-2%
Cc1ccc(S(=O)(=O)N2CCN(c3nc(-n4cncn4)nc4ccccc34)CC2)cc1	.	-18%	.	.	.	0%
COc1ccc(-c2cc(C(=O)NCCc3ccccc3)c3c(-c4ccccc4)[nH]nc3n2)cc1	-82*	?	.	29%	.	?
CCOC(=O)c1sc2nc(C)nc(SC(C)C(=O)N(C)c3ccccc3)c2c1C (stereo not given)	-64*	-6%	?	-17%	.	-11%
CS(=O)(=O)c1ccc2nc(NC(=O)Nc3ccc(Cl)c(Cl)c3)sc2c1	-38	-6%	-3%	-19%	-4%	-16%
O=C(c1cccc(Oc2ccccc2)c1)N1CCN(c2ccccn2)CC1	-72*	-5%	?	-13%	0%	i
Cc1ccc(-c2noc(C3CCCN(C(=O)c4c(F)cccc4F)C3)n2)cc1 (stereo not given)	?	-14%	.	-27%	7%	-14%
Cc1ccc2nc(SCC(=O)NCc3ccc(F)cc3)[nH]c2c1	-65*	.	-4%	-27%	-3%	.

Screening results: PubChem, National Center for Advancing Translational Sciences (NCATS)
